The nature of experiment [1]: AP1 Signaling Pathway (AID 357; active = well fitted curve in either direction with a large enough effect, not every such curve was filed as active; note: % is set by controls: 0 for no effect and ±100 for the full control effect). To be noted: ME-180 AP-1-bla reporter, EGF-induced, beta-lactamase ratio, 5 h; at 7.69 µM (top of the series) unless noted. A digest of the protocol:
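AP-1-bla ME-180 cells with beta-lactamase reporter under AP-1 response element, stimulated with EC50 EGF; compounds titrated, 5 hours at 37 degrees Celsius. CCF4 read at 460/530 nm ratio; positive and negative modulators judged by AC50.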

In experiment [2] the target is Cytochrome P450 1A2 (Homo sapiens) (UniProt P05177). In words: p450-cyp1a2 (AID 410; calls by dose curve; note: potency is the fitted concentration of half-maximal effect;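 for activity change, negative = inhibition: -100% = full effect of reference inhibitor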). The gist of the method: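 O-Demethylation of luciferin 6' methyl ether by human CYP1A2 is monitored as luciferase luminescence. Substrate sits at Km (100uM); enzyme is 20nM. Values are scaled to 57 uM furafylline as maximal inhibition.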
Chain of Cytochrome P450 1A2 (Homo sapiens) (P05177 whole entry, looked up): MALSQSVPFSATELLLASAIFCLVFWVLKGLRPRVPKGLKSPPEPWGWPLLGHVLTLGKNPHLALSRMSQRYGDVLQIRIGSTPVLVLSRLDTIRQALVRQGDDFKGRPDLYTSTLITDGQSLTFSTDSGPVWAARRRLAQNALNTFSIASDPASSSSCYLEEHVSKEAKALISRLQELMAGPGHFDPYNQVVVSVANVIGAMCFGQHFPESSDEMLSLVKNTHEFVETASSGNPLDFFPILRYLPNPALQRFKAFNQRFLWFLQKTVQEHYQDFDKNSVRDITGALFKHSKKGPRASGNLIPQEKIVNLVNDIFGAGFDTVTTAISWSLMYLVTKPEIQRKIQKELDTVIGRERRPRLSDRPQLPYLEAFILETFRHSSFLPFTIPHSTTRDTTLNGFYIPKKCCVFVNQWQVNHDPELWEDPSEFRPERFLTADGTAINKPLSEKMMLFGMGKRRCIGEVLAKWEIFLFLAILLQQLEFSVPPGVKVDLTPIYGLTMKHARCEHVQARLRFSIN
A short description of experiment [3]: NFAT Signaling Pathway (AID 444; active = well fitted curve in either direction with a large enough effect, not every such curve was filed as active;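 note: carbachol stimulus at about its EC50 of 1 µM final; % is set by controls: 0 for no effect and ±100 for the full control effect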). The following applies: Jurkat NFAT-bla M1, carbachol, beta-lactamase ratio, 5 h; at 7.69 µM (top of the series) unless noted. A digest of the protocol: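 Jurkat cells with NFAT-driven β-lactamase reporter and co-expressed M1 receptor, stimulated with carbachol (final 1 uM, ~EC50), compound titration, 5 h at 37 °C. CCF4 loaded 1 h at RT; 460/530 nm ratio gave %activity and AC50.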

Experiment [4] concerns the target Glucocorticoid receptor (Homo sapiens) (UniProt P04150). The experiment in a line: GR-GFP Redistribution (AID 450;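 active = compounds whose dose series gives a full or clear partial fitted curve of increased nuclear translocation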; note: potency is the fitted concentration of half-maximal effect). The following applies: U2OS GR-GFP nuclear translocation, laser cytometry, 2 h.
Experiment [5] has the same target. In words: GR-EFC Redistribution (AID 451; calls by dose curve; note: potency is the fitted concentration of half-maximal effect). The following applies: CHO-K1 GR-EFC translocation, beta-gal luminescence, 2 h. The gist of the method:
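CHO-K1 cells expressing nuclear EA and GR-ED fragments of b-gal; compounds titrated up to 46 uM final, 2 h at 37 C. GR nuclear translocation read as complemented b-gal luminescence after 1 h RT detection.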

In experiment [6] the target is Mitogen-activated protein kinase 10 (Mus musculus) (UniProt Q61831). In words: JNK3 AlphaScreen Assay (AID 530; active = well fitted curve in either direction with a large enough effect, not every such curve was filed as active;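 note: kinase came from lysate of stimulated human HepG2 cells; signal reports phosphorylation of biotinylated GST-cJun 1-79 at Ser73 with 10 µM ATP; % is set by controls: 0 for no effect and ±100 for the full control effect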). The gist of the method: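 Activity was read by AlphaScreen after JNK3-containing HepG2 lysate (cytokine pre-activated) phosphorylated biotinylated GST-cJun with 10 uM ATP at room temperature. Phospho-Ser73 cJun antibody with Protein-A acceptor beads provided detection.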
Background: Alpha assays give light when donor and acceptor beads are brought close together.

For experiment [7], the target named is 3',5'-cyclic-AMP phosphodiesterase 4B (Homo sapiens) (UniProt Q07343). In words: qHTS Assay for Inhibitors of PDE-IV (AID 607; active = well fitted activation curve with a large enough effect in the main read-out, with a control signal flat, not every such curve was filed as active; note: % of control where 0% means no effect). A digest of the protocol: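 The readout is membrane depolarisation from a cAMP-sensing CNG channel, detected with a potential dye at ex 535/em 590. Cells were HEK293-derived (endogenous PDE-IV) at 1000 cells/well, titrated up to 22.9 uM final.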
Chain of 3',5'-cyclic-AMP phosphodiesterase 4B (Homo sapiens) (Q07343 whole entry, looked up): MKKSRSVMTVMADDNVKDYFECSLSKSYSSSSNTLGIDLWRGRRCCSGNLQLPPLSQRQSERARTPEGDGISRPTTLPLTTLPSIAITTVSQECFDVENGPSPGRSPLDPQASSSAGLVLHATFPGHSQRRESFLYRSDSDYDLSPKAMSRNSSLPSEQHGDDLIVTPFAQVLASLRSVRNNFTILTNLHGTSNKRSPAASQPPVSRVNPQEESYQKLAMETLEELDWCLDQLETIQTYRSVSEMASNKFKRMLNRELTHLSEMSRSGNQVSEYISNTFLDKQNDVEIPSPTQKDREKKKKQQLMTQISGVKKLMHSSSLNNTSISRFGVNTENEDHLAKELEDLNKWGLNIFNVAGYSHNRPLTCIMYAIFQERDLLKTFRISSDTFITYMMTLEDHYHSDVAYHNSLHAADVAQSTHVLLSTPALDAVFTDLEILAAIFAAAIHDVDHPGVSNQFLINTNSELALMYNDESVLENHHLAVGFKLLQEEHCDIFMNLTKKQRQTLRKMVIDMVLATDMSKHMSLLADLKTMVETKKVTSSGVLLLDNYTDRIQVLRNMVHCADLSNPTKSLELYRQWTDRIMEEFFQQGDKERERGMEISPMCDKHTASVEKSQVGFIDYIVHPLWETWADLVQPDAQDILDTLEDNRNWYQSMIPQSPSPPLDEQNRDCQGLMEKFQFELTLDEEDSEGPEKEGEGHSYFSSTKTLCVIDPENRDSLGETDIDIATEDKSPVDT
Background: In qHTS, concentration-response curves come from the screen itself.

The target of experiment [8] is Guanine nucleotide-binding protein G(i) subunit alpha-1 (Homo sapiens) (UniProt P63096). The experiment in a line: qHTS Assay for Inhibitors of RGS12 GoLoco Motif Activity (Green Fluorophore) (AID 879).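 Note: 0% = labeled peptide with Gαi1 and full inhibition = labeled peptide alone without protein; negative values mean loss of peptide binding seen as reduced polarization.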 The gist of the method:
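A drop in FITC polarization marked displacement of the FITC-tagged RGS12 GoLoco peptide (10 nM) from Gαi1 (50 nM). Compounds were incubated 10 min at room temperature in Tris pH 7.5 buffer containing 150 mM NaCl, 0.1 mM GDP and 0.05% NP40; unlabeled peptide titration served as control.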

Experiment [9] is described as follows: qHTS Assay for Identification of Small Molecule Agonists for Thrombopoietin (TPO) Signaling Pathway (AID 917). Note: % is set by controls: 0 for no effect and ±100 for the full control effect. The gist of the method:
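Quantitative HTS for pathway activators: compounds were pin-transferred onto IL-3-starved Ba/F3 cells expressing human TPO receptor, TPO was added at its EC50 (26 pM final), and after 24 hrs at 37 C reporter luciferase was measured.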

The target in experiment [10] is Pyruvate kinase (Leishmania mexicana) (UniProt Q27686). In words: qHTS Validation Assay for Inhibitors of Leishmania Mexicana Pyruvate Kinase (AID 945).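 Note: 0% = DMSO only neutral control wells.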 The gist of the method:
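Eight-point qHTS titrations in triplicate, data normalized to DMSO neutral control. Reaction: 0.2 nM LmPYK E451W mutant, 0.5 mM PEP, 0.1 mM ADP, 7 mM MgCl2, pH 7.2, one hour at room temperature; luminescent ATP detection.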

Experiment [11] has as its target Pyruvate kinase PKM (Homo sapiens) (UniProt P14618). In words: qHTS Assay for Activators of Human Muscle Pyruvate Kinase (AID 954; active = well fitted curve in the direction sought with a large enough effect, not every such curve was filed as active;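 note: 0% = uninhibited enzyme and -100% = no enzyme or full thiadiazolimine inhibition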). The gist of the method: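 PKM2, human, >95% pure, 0.1 nM; PEP 0.5 mM (Km), ADP 0.1 mM; 50 mM imidazole pH 7.2, 50 mM KCl, 0.01% Tween 20, 0.05% BSA; 1 h RT; luciferase luminescence readout.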
Experiment [12] deals with Alpha-galactosidase A (Homo sapiens) (UniProt P06280). In words: Counterscreen for Glucocerebrosidase Inhibitors: qHTS Assay for Human alpha-Galactosidase at pH 4.5 (AID 992). Note: 0% is about no effect. A digest of the protocol:
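Fluorogenic 4-MU alpha-D-galactoside (80 uM) hydrolysis, 2 nM enzyme, pH 4.5 citrate buffer + 0.005% Tween-20; 20 min RT; NaOH/glycine pH 10 stop; Ex365/Em440. Compounds titrated 0.7 nM–77 uM; Hill-equation AC50.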
In general terms: The purpose of a counterscreen is to sort out artefacts and off-target activity.

In experiment [13] the target is alpha-glucosidase (Oryza sativa, rice) (UniProt Q653V4). The experiment in a line: Counterscreen for Glucocerebrosidase Inhibitors: qHTS Assay for Rice alpha-Glucosidase at pH 5.0 (AID 997).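 Note: 0% = full activity with enzyme and -100% = basal without enzyme.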 A digest of the protocol: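 Endpoint fluorogenic assay at pH 5.0: compounds (0.7 nM to 77 uM) titrated against 4 nM rice enzyme and 400 uM 4-MU-alpha-glucoside for 20 min at room temperature; NaOH/glycine stop, read ex 365/em 440 nm, Hill-fitted AC50.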

Experiment [14] in a line: qHTS Assay for Identification of Small Molecule Antagonists for NFkB Signaling Pathway (AID 895; active = well fitted inhibition curve with a large enough effect in the signal ratio, with a control signal flat, not every such curve was filed as active; the % refers to the signal ratio; note: % is set by controls: 0 for no effect and ±100 for the full control effect). The gist of the method: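 ME-180 NFkB-bla cells (beta-lactamase under NFkB response element), plated overnight, treated with compound then 10 pM TNF alpha (about EC50) for 5 hrs at 37 C. LiveBLAzer FRET read at 460/530 nm emission, 405 nm excitation.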
For experiment [15], the target named is Muscarinic acetylcholine receptor M1 (Rattus norvegicus) (UniProt P08482). The experiment in a line: qHTS Assay for Antagonists of Acetylcholine Muscarinic M1 Receptor: Measurement of IP-One Response (AID 944). Note: nearly all actives have a fitted effect of over 75% in size. A digest of the protocol:
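Antagonist mode with rat M1 receptor transfected into CHO cells. Compound is added first for 10 min, carbachol at its EC80 follows for 30 min, and lysis reagents then allow TR-FRET detection of accumulated IP1.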

Experiment [16] has as its target Cytochrome P450 2C9 (Homo sapiens) (UniProt P11712). In words: qHTS Assay for Inhibitors and Substrates of Cytochrome P450 2C9 (AID 883). Note: % is set by controls: 0 for no effect and ±100 for the full control effect; nearly all actives have a fitted effect of over 60% in size. The gist of the method:
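Signal: luciferase luminescence reporting luciferin produced by CYP2C9. Conditions: 10nM enzyme, Luciferin-H 100uM at KM, 25mM KPO4, 37C, 60 min NADPH-driven reaction. Reference: 57uM sulphaphenazole as 100% inhibition.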

Experiment [17] in a line: Stat Signaling Pathway (AID 446; active = well fitted curve in either direction with a large enough effect, not every such curve was filed as active). The following applies: ME-180 (cervical carcinoma) SIE beta-lactamase reporter, IL-6 stimulated, 5 h; at 7.69 µM (top of the series) unless noted. A digest of the protocol: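 Emission at 460 and 530 nm (excitation 405 nm) reports SIE-controlled beta-lactamase in ME-180 cells. Cells received compound with 40 pM IL-6 for 5 hrs at 37 C; data scaled between 300 pM IL-6 and 125 nM JAK-inhibitor controls.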

The text below walks through data of PubChem BioAssay (NCATS).

Each structure is given as a SMILES string. A number with no mark means an inactive call. Records with an inconclusive call do not appear. Active and inactive are the calls of the source. Unless noted, calls come from the whole dose curve; as a rule, active = well fitted curve in the direction sought with a large enough effect; inconclusive = small, poorly fitted or top-dose-only effect, or another doubt; inactive = no such curve, though single readings can be large; an effect the other way counts as inactive or inconclusive. Bounds are passed on as bounds.

Chain of Pyruvate kinase (Leishmania mexicana) (Q27686 2-499 E452W): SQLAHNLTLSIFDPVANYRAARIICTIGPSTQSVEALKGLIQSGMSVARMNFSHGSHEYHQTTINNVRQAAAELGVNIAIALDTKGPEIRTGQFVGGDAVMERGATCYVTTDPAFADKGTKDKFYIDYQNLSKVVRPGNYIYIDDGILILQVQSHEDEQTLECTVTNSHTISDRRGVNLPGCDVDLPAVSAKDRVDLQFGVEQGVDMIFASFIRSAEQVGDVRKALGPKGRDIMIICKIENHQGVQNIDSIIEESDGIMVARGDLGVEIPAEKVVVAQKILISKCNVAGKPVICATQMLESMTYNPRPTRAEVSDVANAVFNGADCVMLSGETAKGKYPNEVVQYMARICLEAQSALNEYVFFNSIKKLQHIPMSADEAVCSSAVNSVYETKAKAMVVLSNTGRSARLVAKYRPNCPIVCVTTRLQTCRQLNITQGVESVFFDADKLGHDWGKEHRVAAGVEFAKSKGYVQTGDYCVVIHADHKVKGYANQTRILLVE
Chain of Alpha-galactosidase A (Homo sapiens) (P06280 whole entry, looked up): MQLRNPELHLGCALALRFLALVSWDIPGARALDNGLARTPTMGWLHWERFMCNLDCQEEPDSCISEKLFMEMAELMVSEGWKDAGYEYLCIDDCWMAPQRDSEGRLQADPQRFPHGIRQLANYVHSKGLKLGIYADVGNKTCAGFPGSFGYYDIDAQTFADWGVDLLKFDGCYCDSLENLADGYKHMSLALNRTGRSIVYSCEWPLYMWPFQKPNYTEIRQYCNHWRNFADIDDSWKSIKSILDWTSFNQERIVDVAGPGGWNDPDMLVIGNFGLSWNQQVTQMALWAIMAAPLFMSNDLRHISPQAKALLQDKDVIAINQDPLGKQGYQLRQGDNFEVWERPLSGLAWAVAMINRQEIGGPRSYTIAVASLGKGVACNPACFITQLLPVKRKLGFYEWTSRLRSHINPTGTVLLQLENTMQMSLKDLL
Chain of Glucocorticoid receptor (Homo sapiens) (P04150 whole entry, looked up): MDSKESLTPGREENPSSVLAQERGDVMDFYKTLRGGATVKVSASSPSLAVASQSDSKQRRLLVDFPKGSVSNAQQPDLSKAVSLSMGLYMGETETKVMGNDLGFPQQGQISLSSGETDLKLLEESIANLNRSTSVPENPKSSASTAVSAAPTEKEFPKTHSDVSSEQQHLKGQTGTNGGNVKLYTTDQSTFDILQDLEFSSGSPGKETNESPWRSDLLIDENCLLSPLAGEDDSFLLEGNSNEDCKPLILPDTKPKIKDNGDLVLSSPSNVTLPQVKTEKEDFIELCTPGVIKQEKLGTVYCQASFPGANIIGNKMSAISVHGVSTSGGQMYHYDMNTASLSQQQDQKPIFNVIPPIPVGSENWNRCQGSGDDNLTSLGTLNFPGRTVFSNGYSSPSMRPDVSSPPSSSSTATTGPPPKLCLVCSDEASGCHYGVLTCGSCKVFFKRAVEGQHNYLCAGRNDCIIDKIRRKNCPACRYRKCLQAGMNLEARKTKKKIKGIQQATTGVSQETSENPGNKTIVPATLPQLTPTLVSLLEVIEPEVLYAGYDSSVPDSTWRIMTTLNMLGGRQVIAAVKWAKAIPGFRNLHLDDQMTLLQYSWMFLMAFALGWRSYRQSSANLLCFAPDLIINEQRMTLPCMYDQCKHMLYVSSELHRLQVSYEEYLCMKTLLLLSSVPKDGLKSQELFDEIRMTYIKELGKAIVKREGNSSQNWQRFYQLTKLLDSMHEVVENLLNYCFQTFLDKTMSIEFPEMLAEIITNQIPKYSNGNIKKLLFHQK
Chain of Muscarinic acetylcholine receptor M1 (Rattus norvegicus) (P08482 whole entry, looked up): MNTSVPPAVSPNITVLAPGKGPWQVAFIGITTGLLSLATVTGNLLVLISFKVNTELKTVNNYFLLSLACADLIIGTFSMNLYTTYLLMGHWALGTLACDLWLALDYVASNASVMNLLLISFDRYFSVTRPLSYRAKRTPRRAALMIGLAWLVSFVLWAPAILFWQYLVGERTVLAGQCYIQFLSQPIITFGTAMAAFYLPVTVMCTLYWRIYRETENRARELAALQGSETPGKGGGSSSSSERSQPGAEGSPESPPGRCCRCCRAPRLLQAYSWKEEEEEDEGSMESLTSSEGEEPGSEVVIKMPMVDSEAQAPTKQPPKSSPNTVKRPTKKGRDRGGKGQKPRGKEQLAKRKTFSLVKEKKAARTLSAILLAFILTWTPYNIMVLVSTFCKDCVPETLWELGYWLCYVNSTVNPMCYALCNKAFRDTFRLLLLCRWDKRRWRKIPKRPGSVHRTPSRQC
Chain of Pyruvate kinase PKM (Homo sapiens) (P14618 whole entry, looked up): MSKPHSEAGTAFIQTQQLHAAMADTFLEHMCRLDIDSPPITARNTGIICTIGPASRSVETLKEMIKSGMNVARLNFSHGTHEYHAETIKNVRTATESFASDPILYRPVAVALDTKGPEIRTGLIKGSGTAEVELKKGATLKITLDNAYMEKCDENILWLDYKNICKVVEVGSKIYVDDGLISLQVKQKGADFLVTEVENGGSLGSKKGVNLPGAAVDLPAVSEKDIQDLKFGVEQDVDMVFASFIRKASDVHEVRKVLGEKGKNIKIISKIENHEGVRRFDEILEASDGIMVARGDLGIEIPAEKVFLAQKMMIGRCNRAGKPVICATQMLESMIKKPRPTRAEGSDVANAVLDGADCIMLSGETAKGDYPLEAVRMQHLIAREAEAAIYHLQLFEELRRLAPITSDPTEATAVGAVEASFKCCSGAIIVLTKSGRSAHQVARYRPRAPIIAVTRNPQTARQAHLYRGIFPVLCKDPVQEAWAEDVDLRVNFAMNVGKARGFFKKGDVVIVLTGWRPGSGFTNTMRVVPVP
Chain of Guanine nucleotide-binding protein G(i) subunit alpha-1 (Homo sapiens) (P63096 whole entry, looked up): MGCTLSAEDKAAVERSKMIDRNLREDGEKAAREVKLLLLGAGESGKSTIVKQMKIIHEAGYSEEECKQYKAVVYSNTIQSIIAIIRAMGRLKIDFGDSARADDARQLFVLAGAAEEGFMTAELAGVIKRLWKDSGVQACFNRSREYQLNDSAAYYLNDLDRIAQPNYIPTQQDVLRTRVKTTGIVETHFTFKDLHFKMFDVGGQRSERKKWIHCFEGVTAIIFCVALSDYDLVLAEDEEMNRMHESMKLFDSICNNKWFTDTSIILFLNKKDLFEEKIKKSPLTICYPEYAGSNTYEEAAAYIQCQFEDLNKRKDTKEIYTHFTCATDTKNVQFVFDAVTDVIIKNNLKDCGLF
Chain of Cytochrome P450 2C9 (Homo sapiens) (P11712 whole entry, looked up): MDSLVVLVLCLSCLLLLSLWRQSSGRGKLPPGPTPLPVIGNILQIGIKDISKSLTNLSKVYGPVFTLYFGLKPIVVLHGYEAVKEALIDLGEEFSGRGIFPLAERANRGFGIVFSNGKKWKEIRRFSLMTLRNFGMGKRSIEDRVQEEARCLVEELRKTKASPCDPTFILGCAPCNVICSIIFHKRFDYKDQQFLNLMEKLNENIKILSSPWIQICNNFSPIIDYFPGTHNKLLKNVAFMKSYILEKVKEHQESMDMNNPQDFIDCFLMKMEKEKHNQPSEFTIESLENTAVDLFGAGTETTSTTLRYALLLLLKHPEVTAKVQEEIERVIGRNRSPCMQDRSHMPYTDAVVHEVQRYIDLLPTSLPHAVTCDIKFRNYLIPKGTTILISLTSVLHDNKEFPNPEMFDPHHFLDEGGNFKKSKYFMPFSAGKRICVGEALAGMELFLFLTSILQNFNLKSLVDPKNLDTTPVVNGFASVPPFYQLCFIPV

On to `CC(=O)[C@@H]1CC[C@@H]2[C@@H]3CC=C4C[C@H](OS(=O)(=O)O)CC[C@@]4(C)[C@H]3CC[C@]21C`, for which the activity change, negative = inhibition in experiment [1] was 12.4% [at 38 µM]; in [3], 1.64% [at 38 µM]. Further, the Potency entry in [2], in experiment [6], in experiment [7] and in experiment [13] was “inactive” in each case. For the same molecule, the Potency in experiment [4] and in [5] was above 46 µM in each case. Besides, the outcome in experiment [8], in experiment [9], in experiment [10], in experiment [11] and in [12] was inactive.
Turning to `Nc1nc(Cl)nc2c1ncn2[C@@H]1O[C@@H](COP(=O)(O)OP(=O)(O)OP(=O)(O)O)[C@@H](O)[C@H]1O`, the results for the activity change, negative = inhibition in experiment [1] and in experiment [3] were 18.9% [at 38 µM] and 9.46% [at 38 µM], respectively. Also, the Potency entry in [2], in [6], in experiment [7], in experiment [14], in experiment [15] and in experiment [13] was “inactive” in each case. Further, the Potency in experiment [4] and in experiment [5] was above 46 µM throughout. Moreover, the result in [8], in [10], in [11] and in [12] was inactive.
As for `C=C(C)[C@@H]1CC=C(C(=O)O)CC1`, the activity change, negative = inhibition was 3.75% [at 38 µM] in experiment [1] and -3.51% [at 38 µM] in experiment [3]. Besides, the Potency entry in [2], in experiment [6], in experiment [7], in experiment [14], in [15] and in experiment [13] was “inactive” in each case. For the same molecule, the Potency in experiment [4] and in [5] was above 46 µM throughout. Further, the molecule was classed as inactive in [8], in experiment [9], in experiment [10], in experiment [11] and in [12].
For the molecule `Nc1c2c(nc3ccccc13)CCC[C@H]2O`, the values for the activity change, negative = inhibition in [1] and in experiment [3] were 1.75% [at 38 µM] and 0.441% [at 38 µM], respectively. Further, the Potency in [2] is 10 µM (active); in experiment [4], above 46 µM; in experiment [5] it was above 46 µM. The Potency entry in experiment [6], in experiment [7], in experiment [16], in [14], in experiment [15] and in [13] was “inactive” in each case. Further, the outcome in experiment [8], in experiment [9], in experiment [10], in [11] and in experiment [12] was inactive.
With `C[C@H]1C[C@@H]2[C@H]3CCC4=CC(=O)C=C[C@@]4(C)[C@@]3(Cl)[C@@H](O)C[C@]2(C)[C@]1(OC(=O)c1ccco1)C(=O)CCl`, the figures for the activity change, negative = inhibition in experiment [1] and in [3] were -22% [at 17.2 µM] and -27.1% [at 17.2 µM], respectively. Besides, the Potency in [2] is 5.01 µM (active). For the same molecule, the activity, negative = inhibition in experiment [17] is -1.49% [at 17.2 µM]. Moreover, the Potency result in [6] and in experiment [7] was “inactive” in each case.
For the molecule `Cc1ccc(SCN2CCCCC2)cc1` (tested in a mixture with another compound), the activity change, negative = inhibition in experiment [1] was -5.94%; in [3], 16.7%. Further, the Potency in experiment [2] was 3.98 µM (active); in experiment [4], above 46 µM; in experiment [5], above 9.22 µM. Besides, the Potency entry in experiment [6] and in experiment [7] was “inactive” each time.
